From PubChem BioAssay (Tox21)
Where “and” joins values, the source holds several entries; their conditions need not be identical. Identical values can stand only once. Records with an inconclusive call do not appear. Entries that show only a call come without a potency. Values without a mark were called inactive. Calls of active or inactive are those of the source. Calls come from the whole dose curve; as a rule, active = well fitted activation curve with a large enough effect in the repeat runs; inconclusive = weak or mixed curves; inactive = flat fitted curve, though single readings scatter.

Assay: A CellTox Green Cytotoxicity Assay to monitor cytotoxicity in HepG2 cells - 24 hour (AID 1224878); note: nearly all actives have a fitted effect of over 45% in size
Details: CellTox Green fluorescence; series mostly up to 76.8 µM
Excerpt: National Center for Advancing Translational Sciences [NCATS]
NIH Chemical Genomics Center [NCGC]
U.S. Environmental Protection Agency [EPA]
National Institutes of Environmental Health Sciences [NIEHS]
National Toxicology Program [NTP]
Cell-based models are critical for drug discovery. Determining the natural cytotoxic effects resulting from test compounds is an essential research activity. A CellTox Green Cytotoxicity Assay to monitor cytotoxicity in real time of continues cell culture during 40 hours of the compound treatment was used to screen Tox21 10K library compounds in HepG2 cells. CellTox Green Cytotoxicity Assay is a nonlytic, homogeneous, biofluorescent method to measure cytotoxicity in cell culture after experimental manipulation. The assay system uses a proprietary asymmetric cyanine dye that is excluded from viable cells but preferentially stains the dead cell's DNA. […] Viable cells produce no appreciable increases in fluorescence. Therefore, the fluorescence signal produced by the binding interaction with dead cell DNA is proportional to cytotoxicity.
The mixture of HepG2 cell suspension and reagents were dispensed at 600cells/6 ul/well in 1536-well tissue culture treated black solid bottom plates using a Multidrop dispenser. After the assay plates were incubated at a 37 C/5% CO2 incubator for 5 hours, 23 nL of compounds dissolved in DMSO, positive and negative controls was transferred to the assay plate by a pintool work station. The plates were incubated at 37 C for 40 hours. The fluorescence intensity were measured at 0h, 8h, 16h, 24h, 32h and 40h time points using ViewLux plate reader during compound treatment.
Potency is the fitted concentration of half-maximal effect.

Structure (SMILES)	Potency	cytotoxicity
CC(=O)[O-].CC(=O)[O-].[Hg+2]	2.19 µM (active)	
COc1cc(N)c(Cl)cc1C(=O)NC1CN2CCC1CC2 (stereo not given)	inactive	
[Cl][Sn]([c]1ccccc1)([c]1ccccc1)[c]1ccccc1	2.61 µM (active)	
CC(C)C1CCC(Cc2ccc(Cl)cc2)C1(O)Cn1cncn1 (stereo not given)	43.2 µM (active)	
O=C(Nc1ccc2[nH]ccc2c1)c1cc2cc(F)ccc2n1Cc1cccc(F)c1	inactive	
Cc1cc(SCc2sc(-c3ccc(C(F)(F)F)c(F)c3)nc2C)ccc1OCC(=O)O	inactive	
CC(=O)c1ccc(-c2ccccc2)cc1	inactive	
[Cd+2].[Cl-].[Cl-]	22.1 µM (active) and 38.9 µM (active)	
O=C1C=CC(=O)c2ccccc21	12.3 µM (active)	
CCC[CH2][Sn]([CH2]CCC)([CH2]CCC)[O]C(=O)c1ccccc1	0.692 µM (active)	
Cc1cc(Cl)ccc1O[C@H](C)C(=O)O	inactive	
COC(=O)N(C(=O)N1CO[C@@]2(C(=O)OC)Cc3cc(Cl)ccc3C2=N1)c1ccc(OC(F)(F)F)cc1	inactive	
N#Cc1ccc(O)cc1	inactive	
O=C(CBr)c1ccc(O)cc1	inactive	
Clc1ccc(C(c2ccccc2Cl)C(Cl)(Cl)Cl)cc1 (stereo not given)	inactive	
CCCCOCN(C(=O)CCl)c1c(CC)cccc1CC	inactive	
CC(C)N1C(=O)N(c2ccccc2)CSC1=NC(C)(C)C	inactive	
CC(C)CC(C)(c1ccc(O)cc1)c1ccc(O)cc1	43.8 µM (active)	
CCCOCC(=Nc1ccc(Cl)cc1C(F)(F)F)n1ccnc1	43.6 µM (active)	
Brc1c(Br)c(Br)c(Oc2c(Br)c(Br)c(Br)c(Br)c2Br)c(Br)c1Br		-2.63% [at 15.8 µM]

Structure (SMILES)	Potency	cytotoxicity
N#CCc1ccc(Cl)cc1	inactive	
ClC1=C(Cl)[C@]2(Cl)[C@@H]3[C@@H](Cl)[C@H](Cl)C[C@@H]3[C@@]1(Cl)C2(Cl)Cl	inactive	
CC(C)[C@H](C(=O)OC(C#N)c1cccc(Oc2ccccc2)c1)c1ccc(OC(F)F)cc1 (stereo not given in full)	inactive	
NC(=O)CCl	inactive	
CC(c1ccc(O)cc1)c1ccc(O)cc1	inactive	
CC(=O)C(Cl)(Cl)Cl	inactive	
Nc1ccc(Cc2ccc(N)c(Cl)c2)cc1Cl	inactive	
C[As+](C)(C)CC(=O)[O-]	inactive	
CC(C)(COCC1CO1)COCC1CO1 (stereo not given)	inactive	
O=C(O)c1cc[c]([Hg][Cl])cc1	27.5 µM (active)	
CCSC(C)CC1CC(=O)C(/C(CC)=N/OC/C=C/Cl)=C(O)C1 (stereo not given)	inactive	
C=CC(=O)OCC(COC(=O)C=C)(COC(=O)C=C)COC(=O)C=C	49 µM (active)	
CC(C)Oc1cccc(NC(=O)c2ccccc2C(F)(F)F)c1	43.6 µM (active)	
ClC1=C(Cl)[C@]2(Cl)[C@H]3[C@H]([C@H]4C=C[C@H]3C4)[C@@]1(Cl)C2(Cl)Cl	inactive	
Cc1cc(N=Nc2ccccc2C)ccc1N	inactive	
CCN(CC)C(=S)[S-].CCN(CC)C(=S)[S-].[Zn+2]	12.2 µM (active)	
CC(O)C#N (stereo not given)	inactive	
CNC(C)Cc1ccc2c(c1)OCO2 (stereo not given)	inactive	
CC(C)OC(=O)C(O)(c1ccc(Cl)cc1)c1ccc(Cl)cc1	27.5 µM (active)	
CCOC(=O)C1(c2ccccc2)CCN(CCC(C#N)(c2ccccc2)c2ccccc2)CC1	inactive	
